Reference: the supplement of paper PMC10849652
The full data set covers some 7,900 targets. This sample favours those with a hit. About 0.6% of all pairs of compound and target were hits.

Assays:
Test in all cases: log2 fold change, soluble protein after heating vs DMSO (PISA); higher = thermal stabilisation; K562 cells, 10 uM, 30 min; active = over 0.2 and 3.5 SD of the protein, either way, in both replicates (recomputed)
[1] = compound: CC[C@@H]1C(=O)N(C)c2cnc(Nc3ccc(C(=O)NC4CCN(C)CC4)cc3OC)nc2N1C1CCCC1
Procedure, shortened: (§1)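 K562 cells (2×10^6 cells/mL) were treated with 10 μM compound for 30 min, and aliquots were heated for 3 min over 48°C-58°C. Pooled aliquots were extracted in PBS with 0.5% NP-40 at 4°C, and the supernatant after 21,000xg for 90 min was measured by TMTpro 16plex LC-MS/MS with channel sums equalised. Reported thermal stability, relative to control samples and from duplicates, is a log2 fold change.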

[2] = compound: CC[C@@H]1C(=O)N(C)c2cnc(Nc3ccc(C(=O)N[C@H]4CC[C@H](N5CCN(CC6CC6)CC5)CC4)cc3OC)nc2N1C(C)C [volasertib]
Procedure, shortened: as §1

[3] = compound: CC[C@H](C)N1C=C(C2=C(C=C(C=C21)C3=CN=C(C=C3)N4CCNCC4)C(=O)NCC5=C(C=C(NC5=O)C)C)C
Procedure, shortened: as §1

[4] = compound: CC[C@H](C)[C@@H](C(=O)N[C@@H]([C@@H](C)O)C(=O)N[C@@H](CC(C)C)C(=O)[C@]1(CO1)C)NC(=O)[C@H]([C@@H](C)CC)N(C)C(=O)C [epoxomicin]
Procedure, shortened: as §1

[5] = compound: CCn1c(C(=O)N(C2CC2)C2CC2)cc2c3c(ncn3C)c(Nc3cc(C)n(C)n3)nc21
Procedure, shortened: as §1

[6] = compound: CCn1cc(-c2ccnc3[nH]c(-c4cccc(CN(C)C)c4)cc23)c(-c2ccc(NC(=O)N(C)C)cc2)n1
Procedure, shortened: as §1

[7] = compound: CN(C)CC(=O)Nc1ccc2[nH]c(=O)c3ccccc3c2c1
Procedure, shortened: as §1

[8] = compound: CN(CCOC1=CC=C(C=C1)C[C@H]2C(=O)NC(=O)S2)C3=CC=CC=N3 (racemic) [rosiglitazone]
Procedure, shortened: as §1

[9] = compound: CN1C2=C(C3=C1C(=O)N(N=C3)CC4=CC(=CC=C4)N)SC(=C2)S(=O)C
Procedure, shortened: as §1

[10] = compound: CN1CCC(CNc2ccc3ncc(-c4cccc(OC(F)(F)F)c4)n3n2)CC1
Procedure, shortened: as §1

[11] = compound: CN1CCN(CCOc2cc(OC3CCOCC3)c3c(Nc4c(Cl)ccc5c4OCO5)ncnc3c2)CC1 [saracatinib]
Procedure, shortened: as §1

[12] = compound: CN1CCN(c2nc(C3=C(c4c[nH]c5ccccc45)C(=O)NC3=O)c3ccccc3n2)CC1 [sotrastaurin]
Procedure, shortened: as §1

[13] = compound: CN1CC[C@H](c2c(O)cc(O)c3c(=O)cc(-c4ccccc4Cl)oc23)[C@H](O)C1 [alvocidib]
Procedure, shortened: as §1

[14] = compound: CN1CCc2c(c3ccccc3n2Cc2ccc(C(=O)NO)cc2)C1 [Tubastatin A]
Procedure, shortened: as §1

[15] = compound: CNC(=O)C1=CC=CC=C1NC2=NC(=NC=C2Cl)NC3=C(C=C(C=C3)N4CCOCC4)OC
Procedure, shortened: as §1

[16] = compound: CNC(=O)c1ccc(Nc2ncc(C(F)(F)F)c(NCc3nccnc3N(C)S(C)(=O)=O)n2)cc1 [defactinib]
Procedure, shortened: as §1

[17] = compound: CNCc1ccc(-c2[nH]c3cc(F)cc4c3c2CCNC4=O)cc1 [rucaparib]
Procedure, shortened: as §1

[18] = compound: CNc1nc(-c2ccc3c(N)n[nH]c3c2)cc(N2C[C@@H](C(=O)NC3CCCCC3)CC[C@H]2C)n1
Procedure, shortened: as §1

[19] = compound: COC(=O)N[C@@H](C)CNc1nccc(-c2cn(C(C)C)nc2-c2cc(Cl)cc(NS(C)(=O)=O)c2F)n1 [encorafenib]
Procedure, shortened: as §1

[20] = compound: COC(=O)[C@H](CCSC)NC(=O)C1=C(C=C(C=C1)NC[C@H](CS)N)C2=CC=CC=C2
Procedure, shortened: as §1

Measured: log2 fold change

ILF2 (UniProt Q12905)
Sequence of UniProt Q12905 (Q12905 whole entry, looked up): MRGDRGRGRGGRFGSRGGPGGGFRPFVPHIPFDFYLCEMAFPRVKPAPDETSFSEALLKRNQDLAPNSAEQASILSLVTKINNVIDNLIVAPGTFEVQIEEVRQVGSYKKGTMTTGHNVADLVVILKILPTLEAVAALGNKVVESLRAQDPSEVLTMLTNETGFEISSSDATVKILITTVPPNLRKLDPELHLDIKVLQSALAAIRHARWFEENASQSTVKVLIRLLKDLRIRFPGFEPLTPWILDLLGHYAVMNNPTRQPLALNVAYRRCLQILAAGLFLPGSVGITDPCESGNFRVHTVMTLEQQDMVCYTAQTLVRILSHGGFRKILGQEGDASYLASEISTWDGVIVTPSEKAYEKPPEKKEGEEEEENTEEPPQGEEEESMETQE
inactive: [1] 0.277 | [2] 0.281 | [3] 0.029 | [4] -0.186 | [5] -0.018 | [6] 0.2 | [7] -0.053 | [8] -0.099 | [9] 0.16 | [10] 0.352 | [11] 0.039 | [12] 0.041 | [13] 0.325 | [14] -0.058 | [15] 0.015 | [17] 0.19 | [18] 0.04 | [19] 0.028 | [20] 0.012
active: [16] 0.491

INTS7 (UniProt Q9NVH2)
Sequence of UniProt Q9NVH2 (Q9NVH2 whole entry, looked up): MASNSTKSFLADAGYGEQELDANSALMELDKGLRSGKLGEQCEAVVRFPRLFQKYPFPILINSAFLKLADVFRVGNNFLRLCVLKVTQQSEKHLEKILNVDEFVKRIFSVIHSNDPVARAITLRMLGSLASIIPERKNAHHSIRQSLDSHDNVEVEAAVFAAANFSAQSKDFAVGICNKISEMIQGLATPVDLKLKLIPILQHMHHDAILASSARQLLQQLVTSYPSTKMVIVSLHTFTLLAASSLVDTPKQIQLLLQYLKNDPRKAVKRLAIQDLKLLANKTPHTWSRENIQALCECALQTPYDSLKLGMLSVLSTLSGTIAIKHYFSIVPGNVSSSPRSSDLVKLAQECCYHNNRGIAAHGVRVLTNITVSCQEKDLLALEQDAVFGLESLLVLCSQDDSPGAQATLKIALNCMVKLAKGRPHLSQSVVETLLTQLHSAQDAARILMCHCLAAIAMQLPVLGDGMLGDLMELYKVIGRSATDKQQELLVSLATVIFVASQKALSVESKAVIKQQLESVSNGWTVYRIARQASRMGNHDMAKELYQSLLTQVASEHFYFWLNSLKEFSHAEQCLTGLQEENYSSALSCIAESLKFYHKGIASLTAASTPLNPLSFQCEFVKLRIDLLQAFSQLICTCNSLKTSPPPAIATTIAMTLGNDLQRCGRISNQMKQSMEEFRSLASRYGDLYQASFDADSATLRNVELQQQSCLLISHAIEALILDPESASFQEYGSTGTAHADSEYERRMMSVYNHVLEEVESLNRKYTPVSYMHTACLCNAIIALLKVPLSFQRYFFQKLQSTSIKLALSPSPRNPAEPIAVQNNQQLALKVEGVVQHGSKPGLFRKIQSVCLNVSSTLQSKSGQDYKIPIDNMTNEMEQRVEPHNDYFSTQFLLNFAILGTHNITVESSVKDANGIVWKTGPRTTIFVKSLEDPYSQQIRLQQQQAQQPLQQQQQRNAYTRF
inactive: [1] 0.035 | [2] -0.313 | [3] 0.1 | [4] -0.029 | [5] -0.119 | [6] -0.1 | [7] 0.038 | [8] 0.033 | [9] 0.069 | [10] 0.3 | [11] 0.035 | [13] -0.095 | [14] 0 | [16] -0.096 | [17] 0.019 | [18] -0.003 | [19] 0.036 | [20] -0.019
active: [12] -0.503 | [15] 0.529

LRPPRC (UniProt P42704)
inactive: [1] -0.413 | [2] -0.801 | [3] 0.161 | [4] 0.277 | [5] -0.243 | [6] 0.01 | [7] 0.334 | [8] 0.214 | [9] 0.177 | [10] -0.323 | [11] -0.281 | [12] -0.874 | [13] -0.58 | [14] 0.316 | [15] -0.241 | [16] -0.346 | [17] 0.395 | [18] -0.175 | [19] 0.116 | [20] -0.103

MAIP1 (UniProt Q8WWC4)
Sequence of UniProt Q8WWC4 (Q8WWC4 whole entry, looked up): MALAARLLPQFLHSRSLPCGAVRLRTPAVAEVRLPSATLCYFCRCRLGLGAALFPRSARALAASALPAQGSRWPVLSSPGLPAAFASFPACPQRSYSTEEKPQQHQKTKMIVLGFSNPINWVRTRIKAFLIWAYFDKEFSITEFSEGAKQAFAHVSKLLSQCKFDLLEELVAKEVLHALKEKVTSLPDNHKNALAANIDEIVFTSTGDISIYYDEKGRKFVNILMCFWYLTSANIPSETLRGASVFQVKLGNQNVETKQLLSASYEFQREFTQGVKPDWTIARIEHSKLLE
active: [10] -0.396
inactive: [1] -0.086 | [2] -0.098 | [3] -0.023 | [4] -0.068 | [5] 0.034 | [6] -0.015 | [7] 0.026 | [8] -0.001 | [9] -0.052 | [11] 0.03 | [12] 0.06 | [13] -0.058 | [14] 0.028 | [15] 0.002 | [16] -0.054 | [17] -0.039 | [18] -0.04 | [19] 0.048 | [20] 0.008

MDN1 (UniProt Q9NU22)
active: [2] -0.334 | [10] -0.287
inactive: [1] -0.109 | [3] 0.093 | [4] 0.006 | [5] -0.119 | [6] -0.076 | [7] 0.031 | [8] 0.08 | [9] -0.027 | [11] -0.029 | [12] -0.035 | [13] -0.143 | [14] 0.033 | [15] -0.092 | [16] -0.166 | [17] -0.067 | [18] 0.018 | [19] 0.018 | [20] -0.049

KEAP1 (UniProt Q14145)
Sequence of UniProt Q14145 (Q14145 whole entry, looked up): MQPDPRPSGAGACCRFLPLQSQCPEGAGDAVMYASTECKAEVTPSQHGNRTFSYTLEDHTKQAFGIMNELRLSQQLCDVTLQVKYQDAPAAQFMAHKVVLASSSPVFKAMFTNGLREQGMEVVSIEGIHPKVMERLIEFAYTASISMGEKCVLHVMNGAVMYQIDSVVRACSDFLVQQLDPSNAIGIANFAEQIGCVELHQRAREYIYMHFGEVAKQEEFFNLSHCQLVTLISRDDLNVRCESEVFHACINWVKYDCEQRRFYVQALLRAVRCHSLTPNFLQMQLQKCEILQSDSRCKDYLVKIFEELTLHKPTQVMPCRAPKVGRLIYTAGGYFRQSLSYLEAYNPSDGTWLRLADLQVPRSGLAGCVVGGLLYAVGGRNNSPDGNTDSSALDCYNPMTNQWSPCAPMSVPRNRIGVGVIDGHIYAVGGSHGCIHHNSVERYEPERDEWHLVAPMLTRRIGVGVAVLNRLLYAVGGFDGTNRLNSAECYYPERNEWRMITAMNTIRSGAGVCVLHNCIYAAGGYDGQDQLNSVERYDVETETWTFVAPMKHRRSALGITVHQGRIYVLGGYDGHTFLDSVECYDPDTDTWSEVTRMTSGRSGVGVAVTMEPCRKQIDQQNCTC
active: [2] -0.357
inactive: [1] -0.026 | [3] -0.034 | [4] -0.024 | [5] -0.017 | [6] 0.019 | [7] 0.033 | [8] 0.024 | [9] 0.056 | [10] 0.053 | [11] -0.009 | [12] -0.119 | [13] 0.02 | [14] -0.035 | [15] 0.054 | [16] -0.045 | [17] 0.116 | [18] -0.015 | [19] 0.059 | [20] -0.003

MAST4 (UniProt O15021)
Sequence of UniProt O15021 (O15021 whole entry, looked up): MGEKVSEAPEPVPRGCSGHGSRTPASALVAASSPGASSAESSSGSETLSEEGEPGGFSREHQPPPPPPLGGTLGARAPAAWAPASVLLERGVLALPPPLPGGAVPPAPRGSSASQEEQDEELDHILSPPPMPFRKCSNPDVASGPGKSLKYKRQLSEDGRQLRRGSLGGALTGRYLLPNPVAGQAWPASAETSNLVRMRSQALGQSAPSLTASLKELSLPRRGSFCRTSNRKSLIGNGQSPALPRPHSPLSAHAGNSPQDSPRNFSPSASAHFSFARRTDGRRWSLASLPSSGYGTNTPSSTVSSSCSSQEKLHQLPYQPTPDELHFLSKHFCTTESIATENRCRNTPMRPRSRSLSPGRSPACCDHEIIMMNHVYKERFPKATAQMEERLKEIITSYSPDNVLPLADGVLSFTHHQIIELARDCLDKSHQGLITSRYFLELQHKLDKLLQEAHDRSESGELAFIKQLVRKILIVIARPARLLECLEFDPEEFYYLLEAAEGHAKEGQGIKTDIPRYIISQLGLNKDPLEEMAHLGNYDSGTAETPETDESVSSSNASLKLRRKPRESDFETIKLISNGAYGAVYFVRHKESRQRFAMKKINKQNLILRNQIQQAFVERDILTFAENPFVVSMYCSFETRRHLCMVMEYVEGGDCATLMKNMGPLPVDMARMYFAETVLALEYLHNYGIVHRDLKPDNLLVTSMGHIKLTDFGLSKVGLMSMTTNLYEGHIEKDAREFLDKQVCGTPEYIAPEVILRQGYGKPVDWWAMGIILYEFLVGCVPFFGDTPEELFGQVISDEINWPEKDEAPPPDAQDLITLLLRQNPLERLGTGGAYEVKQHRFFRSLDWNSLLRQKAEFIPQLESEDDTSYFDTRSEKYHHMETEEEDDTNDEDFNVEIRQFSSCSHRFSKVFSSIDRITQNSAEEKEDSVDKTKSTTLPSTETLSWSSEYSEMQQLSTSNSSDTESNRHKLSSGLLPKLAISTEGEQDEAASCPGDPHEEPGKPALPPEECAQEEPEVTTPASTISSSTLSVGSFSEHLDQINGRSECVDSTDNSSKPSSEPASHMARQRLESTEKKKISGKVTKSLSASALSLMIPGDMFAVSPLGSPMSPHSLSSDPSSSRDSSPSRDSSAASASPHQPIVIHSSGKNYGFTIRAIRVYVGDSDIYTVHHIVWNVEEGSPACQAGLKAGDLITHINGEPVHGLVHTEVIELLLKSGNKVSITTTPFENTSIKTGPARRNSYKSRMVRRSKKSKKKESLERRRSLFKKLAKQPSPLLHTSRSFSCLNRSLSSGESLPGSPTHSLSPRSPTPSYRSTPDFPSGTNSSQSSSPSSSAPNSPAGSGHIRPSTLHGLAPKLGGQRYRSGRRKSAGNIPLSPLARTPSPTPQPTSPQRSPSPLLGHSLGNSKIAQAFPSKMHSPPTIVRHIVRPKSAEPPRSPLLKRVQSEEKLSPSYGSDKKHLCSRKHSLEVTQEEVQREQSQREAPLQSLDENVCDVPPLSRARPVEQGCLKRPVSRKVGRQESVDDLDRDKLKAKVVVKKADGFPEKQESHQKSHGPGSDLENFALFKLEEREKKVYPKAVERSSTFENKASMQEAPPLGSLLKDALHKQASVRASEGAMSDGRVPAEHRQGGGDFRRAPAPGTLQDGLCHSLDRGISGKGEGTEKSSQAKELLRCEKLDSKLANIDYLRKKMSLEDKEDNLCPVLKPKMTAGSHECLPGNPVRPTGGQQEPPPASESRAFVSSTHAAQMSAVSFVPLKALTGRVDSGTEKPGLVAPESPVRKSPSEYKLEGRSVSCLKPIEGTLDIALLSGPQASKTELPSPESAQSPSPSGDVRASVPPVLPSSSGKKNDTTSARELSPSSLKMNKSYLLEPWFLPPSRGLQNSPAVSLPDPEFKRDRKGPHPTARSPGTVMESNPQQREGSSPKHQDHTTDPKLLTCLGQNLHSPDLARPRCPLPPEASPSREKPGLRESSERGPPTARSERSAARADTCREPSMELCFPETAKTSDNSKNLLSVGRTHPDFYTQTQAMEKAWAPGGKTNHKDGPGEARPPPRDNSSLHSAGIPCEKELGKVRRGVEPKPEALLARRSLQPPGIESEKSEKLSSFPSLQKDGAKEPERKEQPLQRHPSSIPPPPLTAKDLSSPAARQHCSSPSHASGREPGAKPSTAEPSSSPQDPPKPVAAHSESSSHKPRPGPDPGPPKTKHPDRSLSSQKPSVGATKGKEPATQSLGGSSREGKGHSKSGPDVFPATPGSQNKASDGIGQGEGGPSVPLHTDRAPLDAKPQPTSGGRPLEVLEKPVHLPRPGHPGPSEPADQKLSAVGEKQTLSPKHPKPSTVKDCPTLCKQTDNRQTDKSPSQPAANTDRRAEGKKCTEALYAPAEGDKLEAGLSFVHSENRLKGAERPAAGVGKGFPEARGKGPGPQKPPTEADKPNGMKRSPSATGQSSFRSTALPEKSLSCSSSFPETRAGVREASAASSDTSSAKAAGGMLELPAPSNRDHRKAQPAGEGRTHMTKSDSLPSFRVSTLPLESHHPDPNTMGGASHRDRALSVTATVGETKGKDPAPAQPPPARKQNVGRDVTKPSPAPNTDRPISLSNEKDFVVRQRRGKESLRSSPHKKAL
inactive: [1] -0.059 | [2] -0.22 | [3] 0.073 | [4] 0.048 | [5] 0.056 | [6] -0.102 | [7] -0.009 | [8] 0.067 | [9] -0.115 | [10] -0.384 | [11] 0.006 | [12] -0.103 | [13] -0.065 | [14] 0.012 | [15] -0.087 | [16] -0.149 | [17] -0.101 | [18] -0.006 | [19] 0.042 | [20] -0.017

ILKAP (UniProt Q9H0C8)
inactive: [1] -0.135 | [3] 0.127 | [4] 0.077 | [5] -0.071 | [6] -0.052 | [7] 0.086 | [8] 0.023 | [9] -0.085 | [10] -0.064 | [11] -0.057 | [12] -0.087 | [13] -0.152 | [14] 0.055 | [15] -0.021 | [16] -0.155 | [17] 0.011 | [18] 0.055 | [19] 0.061 | [20] -0.078
active: [2] -0.343
